Measurements reported in PubChem BioAssay (Tox21).
Inconclusive results are not listed. A number with no mark means an inactive call. Active and inactive are the calls of the source. Calls follow the shape of the dose curve; as a rule, active = well fitted cell-killing curve with a large enough effect in the repeat runs; inconclusive = weak or mixed curves, or effect the other way; inactive = no such curve, though single readings can be large or run the other way.

Assay: qHTS assay to identify small molecule agonists of the vitamin D receptor (VDR) signaling pathway - cell viability counter screen (AID 743224)
Conditions: VDR-bla HEK293T viability, CellTiter-Glo luminescence, 16 h; series mostly up to 62.6 µM; activity change, negative = cytotoxicity: at the top concentration
Outline: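 Compounds were pin-transferred onto VDR-bla cells plated 4 h earlier; following 16 h incubation at 37C, cell viability was quantified by CellTiter-Glo luminescence after 30 min at room temperature.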
% is scaled to controls: 0 for no effect and ±100 for the full control effect.
Also: nearly all actives have a fitted effect of over 50% in size.

Question: With `NCCN1CCNCC1` as the compound, how does the “activity change, negative = cytotoxicity” value read?
Answer: -1.21% [at 81.1 µM]

Question: With `CCCCCCCC=O` as the compound, how does the “activity change, negative = cytotoxicity” value read?
Answer: -2.47%

Question: Which outcome does the source give for `O=c1[nH]cnc2[nH]ncc12` here?
Answer: inactive

Question: For `c1ccc2c(c1)Cc1ccccc1-2`, which outcome is on record?
Answer: inactive

Question: Which outcome does the source give for `CC1(C)CC(N)CC(C)(CN)C1` (stereo not given) here?
Answer: inactive

Question: With `CCCCCCO` as the compound, how does the “activity change, negative = cytotoxicity” value read?
Answer: 0.215% [at 81.1 µM]

Question: Which outcome does the source give for `O=C(O)Cn1c(=O)n(Cc2ccc(Br)cc2F)c(=O)c2ccc(Cl)cc21` here?
Answer: inactive

Question: Which outcome does the source give for `OCc1ccccc1` here?
Answer: inactive

Question: Which outcome does the source give for `C=CC(=O)OCCC(=O)O` here?
Answer: inactive

Question: Which outcome does the source give for `C=CC(C)CCCC(C)(C)O` (stereo not given) here?
Answer: inactive

Question: Which outcome does the source give for `COCCOC(=O)c1ccccc1C(=O)OCCOC` here?
Answer: inactive

Question: For `CCCCOC(=O)c1ccc(N)cc1`, which “activity change, negative = cytotoxicity” value is on record?
Answer: -15.8%

Question: Which outcome does the source give for `CC(CCO)CC(C)(C)C` (stereo not given) here?
Answer: inactive

Question: For `C=CCCCCCCCCC(=O)O`, which outcome is on record?
Answer: inactive

Question: Which outcome does the source give for `C=C(C)[C@H]1CC=C(C)C(=O)C1` here?
Answer: inactive

Question: With `CCc1ccccc1CC` as the compound, how does the outcome read?
Answer: inactive

Question: Which outcome does the source give for `CCOCCOCCOCCO` here?
Answer: inactive

Question: Which outcome does the source give for `O=C(O)c1ccc(S(=O)(=O)N(Cl)Cl)cc1` here?
Answer: inactive

Question: For `Clc1ccccn1`, which outcome is on record?
Answer: inactive

Question: With `COCCCN` as the compound, how does the outcome read?
Answer: inactive

Question: For `CN/C(=C\[N+](=O)[O-])NCCSCc1csc(CN(C)C)n1`, which outcome is on record?
Answer: inactive

Question: Which “activity change, negative = cytotoxicity” value does the source give for `Brc1ccc(Br)c(Br)c1` here?
Answer: 5.56% [at 81.1 µM]

Question: For `CC1(C)NC(=O)NC1=O`, which outcome is on record?
Answer: inactive

Question: With `CCO[Si](CCC#N)(OCC)OCC` as the compound, how does the outcome read?
Answer: inactive

Question: With `Cc1ccc([N+](=O)[O-])cc1S(=O)(=O)O` as the compound, how does the outcome read?
Answer: inactive

Question: For `O=C(O)c1ccccc1C(=O)O`, which outcome is on record?
Answer: inactive

Question: Which outcome does the source give for `CC1(C)OC[C@@H]2O[C@@]3(C(=O)O)OC(C)(C)O[C@H]3[C@@H]2O1` here?
Answer: inactive

Question: Which “activity change, negative = cytotoxicity” value does the source give for `CNC(=S)N(C)C` here?
Answer: -2.02% [at 81.1 µM]

Question: Which outcome does the source give for `O=C1CCCC1` here?
Answer: inactive

Question: For `CC(O)CC(C)(C)O` (stereo not given), which outcome is on record?
Answer: inactive

Question: Which outcome does the source give for `COC(=O)CCCC(=O)OC` here?
Answer: inactive

Question: With `C=CCc1ccc(OC)c(OC)c1` as the compound, how does the outcome read?
Answer: inactive

Question: For `Cc1ccc(S(=O)(=O)N=C=O)cc1`, which outcome is on record?
Answer: inactive

Question: For `O=S(=O)(O)c1ccccc1`, which outcome is on record?
Answer: inactive

Question: For `CN1C(=O)CC[C@H]1c1cccnc1`, which outcome is on record?
Answer: inactive

Question: Which outcome does the source give for `CCNC(=S)NCC` here?
Answer: inactive

Question: Which outcome does the source give for `C=CC[N+](C)(C)CC=C` here?
Answer: inactive

Assay: qHTS assay to identify small molecule antagonists of the vitamin D receptor (VDR) signaling pathway - cell viability counter screen (AID 743225)
Conditions: VDR-bla HEK293T viability, CellTiter-Glo luminescence, 16 h; series mostly up to 61 µM; viability change, negative = cytotoxic: at the top concentration
Outline: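 Cells (VDR-UAS-bla HEK 293T) are plated, rested 4 h at 37C, dosed with compound and 3 nM final 1-alpha,25-dihydroxy vitamin D3, and incubated 16 h. Viability is taken from CellTiter-Glo luminescence in the reporter wells.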

Question: For `NCCN1CCNCC1`, which outcome is on record?
Answer: inactive

Question: Which outcome does the source give for `CCCCCCCC=O` here?
Answer: inactive

Question: For `O=c1[nH]cnc2[nH]ncc12`, which outcome is on record?
Answer: inactive

Question: Which outcome does the source give for `c1ccc2c(c1)Cc1ccccc1-2` here?
Answer: inactive

Question: For `CC1(C)CC(N)CC(C)(CN)C1` (stereo not given), which outcome is on record?
Answer: inactive

Question: For `CCCCCCO`, which “viability change, negative = cytotoxic” value is on record?
Answer: 5.82% [at 78.8 µM]

Question: For `O=C(O)Cn1c(=O)n(Cc2ccc(Br)cc2F)c(=O)c2ccc(Cl)cc21`, which outcome is on record?
Answer: inactive

Question: With `OCc1ccccc1` as the compound, how does the outcome read?
Answer: inactive

Question: With `Cc1ccc(C(C)C)c(O)c1` as the compound, how does the “viability change, negative = cytotoxic” value read?
Answer: 7.82%

Question: For `C=CC(=O)OCCC(=O)O`, which “viability change, negative = cytotoxic” value is on record?
Answer: -12.2% [at 78.8 µM]

Question: With `C=CC(C)CCCC(C)(C)O` (stereo not given) as the compound, how does the “viability change, negative = cytotoxic” value read?
Answer: -17.5%

Question: Which outcome does the source give for `COCCOC(=O)c1ccccc1C(=O)OCCOC` here?
Answer: inactive

Question: Which “viability change, negative = cytotoxic” value does the source give for `CCCCOC(=O)c1ccc(N)cc1` here?
Answer: -14.9%

Question: For `CC(CCO)CC(C)(C)C` (stereo not given), which “viability change, negative = cytotoxic” value is on record?
Answer: -16.3%

Question: With `C=CCCCCCCCCC(=O)O` as the compound, how does the “viability change, negative = cytotoxic” value read?
Answer: -3.94%

Question: For `C=C(C)[C@H]1CC=C(C)C(=O)C1`, which outcome is on record?
Answer: inactive

Question: Which viability change, negative = cytotoxic does the source give for `CCc1ccccc1CC` here?
Answer: 4.82% [at 15.1 µM]

Question: Which outcome does the source give for `CCOCCOCCOCCO` here?
Answer: inactive

Question: For `O=C(O)c1ccc(S(=O)(=O)N(Cl)Cl)cc1`, which outcome is on record?
Answer: inactive

Question: For `Clc1ccccn1`, which outcome is on record?
Answer: inactive

Question: With `COCCCN` as the compound, how does the outcome read?
Answer: inactive

Question: With `CN/C(=C\[N+](=O)[O-])NCCSCc1csc(CN(C)C)n1` as the compound, how does the outcome read?
Answer: inactive

Question: With `Brc1ccc(Br)c(Br)c1` as the compound, how does the outcome read?
Answer: inactive

Question: Which outcome does the source give for `CC1(C)NC(=O)NC1=O` here?
Answer: inactive

Question: With `CCO[Si](CCC#N)(OCC)OCC` as the compound, how does the outcome read?
Answer: inactive

Question: For `Cc1ccc([N+](=O)[O-])cc1S(=O)(=O)O`, which “viability change, negative = cytotoxic” value is on record?
Answer: 5.26%

Question: With `O=C(O)c1ccccc1C(=O)O` as the compound, how does the outcome read?
Answer: inactive

Question: With `CC1(C)OC[C@@H]2O[C@@]3(C(=O)O)OC(C)(C)O[C@H]3[C@@H]2O1` as the compound, how does the outcome read?
Answer: inactive

Question: With `CNC(=S)N(C)C` as the compound, how does the outcome read?
Answer: inactive

Question: Which “viability change, negative = cytotoxic” value does the source give for `O=C1CCCC1` here?
Answer: 4.39%

Question: For `CC(O)CC(C)(C)O` (stereo not given), which outcome is on record?
Answer: inactive

Question: Which “viability change, negative = cytotoxic” value does the source give for `COC(=O)CCCC(=O)OC` here?
Answer: -15.4%

Question: Which outcome does the source give for `C=CCc1ccc(OC)c(OC)c1` here?
Answer: inactive

Question: For `Cc1ccc(S(=O)(=O)N=C=O)cc1`, which outcome is on record?
Answer: inactive

Question: With `O=S(=O)(O)c1ccccc1` as the compound, how does the outcome read?
Answer: inactive

Question: With `CN1C(=O)CC[C@H]1c1cccnc1` as the compound, how does the outcome read?
Answer: inactive

Question: For `CCNC(=S)NCC`, which outcome is on record?
Answer: inactive

Question: Which outcome does the source give for `C=CC[N+](C)(C)CC=C` here?
Answer: inactive
